Assay outcomes deposited in PubChem by Pan Lab, Icahn School of Medicine at Mount Sinai.
RBX1-CUL1 inh = human ROC1-CUL1 E3 ligase inhibition | P62877+Q13616 | inhibition, % at 10 µM | 140,000 tested, 0.6% active | AID 1347404 | in vitro K48 di-Ub FRET, acceptor:donor ratio, 45 min; in the data active = inhibition above about 25%
Numbers without * were called inactive. The entries come from a sample that favours hits as a whole.

SMILES	RBX1-CUL1 inh
CCCCCc1ccc(-c2ccc(-c3noc(-c4cccc(C)c4)n3)cc2)cc1	-1.2
Cc1ccc(/C=C(/C#N)c2nc(-c3cc4ccccc4oc3=O)cs2)s1	-8.1
COc1ccc(S(=O)(=O)N2CCN(c3ccccc3C)CC2)c(OC)c1	9.5
COc1ccc(/C=C(/S)C(=O)O)cc1	89.3*
COC(=O)c1cccnc1NC(=O)Nc1cccc(F)c1	5.2
COc1ccc(CC(=O)Nc2ccc(S(=O)(=O)Nc3cc(OC)nc(OC)n3)cc2)cc1	35.4*
Cc1cc(C(=O)O)ccc1-c1ccc(/C=C2\SC(=O)N(CC(=O)N3CCCC3)C2=O)o1	10.4
CCOC(=O)c1c(C)sc(-c2c(-c3ccc4c(c3)OCCO4)[nH]c3c2c(=O)n(C)c(=O)n3C)c1O	33.2*
COc1cc(NS(=O)(=O)c2ccc(NC(=O)CCCN3C(=O)c4cccc5cccc(c45)C3=O)cc2)nc(OC)n1	-0.8
Cc1ccc(NC(=O)CN2C(=O)S/C(=C\c3cccn3-c3cccc(C(=O)O)c3)C2=O)cc1C	48.1*
O=C1Nc2ccccc2C(=O)C1Sc1ccccc1 (centres undefined)	-0.3
O=C(CSc1ccccn1)N1c2ccccc2CCc2ccccc21	8.3
CC(C)(C)OCC(O)CN1CCN(Cc2ccccc2)CC1 (centres undefined)	13.2
Cc1cc(OCCOc2ccccc2/C=C2\C(=O)NN(c3ccccc3)C2=O)ccc1Cl	7.5
COc1cc(/C=C2/SC(=S)N(c3cccc(C(F)(F)F)c3)C2=O)ccc1OC(=O)c1ccc(C)cc1	-14.1
COc1ccc(NC(=O)C2CCN(S(=O)(=O)N(C)C)CC2)cc1	-3.4
Cc1ccc(-c2nn3c(N)c(C=C4C=Nc5ccccc54)c(=O)nc3s2)cc1	1.5
Cc1cc(Cl)ccc1NC(=O)CN1CCC(C)CC1	0.8
Cc1ccccc1S(=O)(=O)Nc1ccc(I)cc1	4.8
CCOc1cc(CC2=NC(=S)N(c3ccc(OC)cc3)C2=O)ccc1OCc1ccc(F)cc1	8.3
N=C1/C(=C/c2ccco2)C(=O)N=C2SC(c3cccs3)=NN12	3.6
CCOc1ccc(OCC)c(N2C(=O)NC(=O)/C(=C\c3ccc(Br)o3)C2=O)c1	76.0*
Cc1cc(Br)c(NC(=O)CN2CCOCC2)cc1C	9.5
CCOc1ccc(OCC)c(N2C(=O)NC(=O)/C(=C\c3ccc(OCC#N)cc3)C2=O)c1	2.1
CC(C)OC(=O)c1ccc(-c2ccc(/C=C3/C(=O)NN(c4ccccc4)C3=O)o2)cc1	3.0
SMILES	RBX1-CUL1 inh
Cc1csc(NC(=O)c2ccc(Br)cc2Br)n1	1.7
COc1cc(CN2CCOc3ccc(C(C)(O)COc4ccccc4)cc3C2)ccc1F (centres undefined)	3.1
O=[N+]([O-])c1ccc(S(=O)(=O)c2cccc(C(F)(F)F)c2)nc1	9.0
CC(C)N(C(=O)CCCOc1ccc(Cl)cc1Cl)C(C)C	3.8
COc1ccccc1/C=C/C(=O)C1C=C(Br)C=CC(=O)C1=O (centres undefined)	8.1
CCN(CC)c1ccc(/C=C2\SC(=Nc3ccccc3C)N(c3ccccc3C)C2=O)cc1	0.2
O=C1/C(=C/c2ccc(O)c(O)c2)Oc2ccccc21	96.9*
CCOC(=O)C1=C(C)N=c2s/c(=C\c3cccn3-c3cccc([N+](=O)[O-])c3)c(=O)n2C1c1ccc(OC)c(OC)c1 (centres undefined)	14.7
O=C1NN(c2ccc(Cl)c(Cl)c2)C(=O)/C1=C/c1ccc(Br)cc1	57.4*
CCOc1cc2c(cc1OCC)C(c1ccccc1OC)CC(=O)N2 (centres undefined)	9.8
Oc1c(Br)cc(Br)cc1/C=C/c1ccc2cccc(O)c2n1	-5.5
CSc1nc2ccccc2c(=O)[nH]1	18.3
Cc1ccc(OCCCOc2cccc(/C=C3\C(=O)NN(c4ccccc4)C3=O)c2)cc1	25.5*
CCc1ccc(CN(C)Cc2c(C(=O)N3CCOCC3)nc3c(C)cccn23)cc1	-4.7
CCOCCCNC(=O)c1cn(Cc2c(F)cccc2F)nn1	-1.9
CCCCCCOC(=O)C(CCCCN1C(=O)c2ccccc2C1=O)N1C(=O)c2ccccc2C1=O (centres undefined)	5.3
Cc1cc(OCC(=O)Nc2cccc(-c3nc4ncccc4o3)c2)ccc1Cl	13.2
CCOc1ccc(-c2cn3c(n2)sc2cc(C(=O)NCCCN4CCCCC4)ccc23)cc1	-170.1
COc1ccc2c(c1)CCc1sc(NC(=O)c3ccc(Cl)cc3)nc1-2	10.6
Cc1ccc(N2NC(=O)/C(=C/c3ccc(N(C)CCC(C)C)cc3)C2=O)cc1C	17.3
O=C(c1ccccc1)N1N=C(c2ccccc2)CC1c1ccc(Cl)cc1 (centres undefined)	1.5
CCOc1ccc2nc(N3C(=O)C(=O)C(C(=O)c4cc5ccccc5o4)C3c3cccc(Oc4ccccc4)c3)sc2c1 (centres undefined)	-2.3
COc1ccccc1N1CCN(CCCN2C(=O)CC(=C3c4ccccc4-c4ccccc43)C2=O)CC1	-3.2
NC(=O)CC(C(=O)O)N1C(=O)/C(=C/c2cccc(Br)c2)SC1=S (centres undefined)	32.8*
CCOC(=O)C1(Cc2ccc(OC)cc2)CCN(S(=O)(=O)c2ccsc2)CC1	4.3
COc1ccc(C(=O)Nc2cccc(-c3nc4ncccc4o3)c2)cc1Br	11.7
